For 19 molecules, outcome results are on record in PubChem BioAssay (NCATS).

Results filed as inconclusive are left out. Activity calls are given as the source filed them. Calls come from the whole dose curve; as a rule, active = well fitted activation curve with a large enough effect; inconclusive = small, poorly fitted or top-dose-only effect; inactive = flat fitted curve, though single readings scatter. Numbered stars: 1 amine (or outer) side, 2 acyl side, 3 side chain; on linkers, the order of the positions; unused ones are H or OH. Bridge positions count the residues as written; N and C are the ends. Square brackets hold non-standard residues; d marks the D form. Peptide text beside a SMILES is read from it. I, II: the chains in the order shown. Actinocin(9to1) = Cc1c2oc3c(C)ccc(C(=O)[*:1])c3nc-2c(C(=O)[*:2])c(N)c1=O; NMeV = CN[C@H](C(=O)O)C(C)C; Sar = CNCC(=O)O

This experiment in a line: Cellular Toxicity (caspase-3) Hek293 (AID 664).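 Note: cells exposed to compound for 16 h at 37 °C before readout.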 The settings on record: HEK293 caspase-3 activation, DMSO = 0%, 100 µM tamoxifen = 100%; series mostly up to 92.2 µM. The text has this:
NIH Chemical Genomics Center [NCGC]
NIH Molecular Libraries Screening Centers Network [MLSCN]
National Institutes of Environmental Health Sciences [NIEHS]
National Toxicology Program [NTP]
We have developed a 1536-well cell-based assay for quantitative high throughput screening (qHTS) against a number of cell lines to determine in vitro caspase 3/7 of small molecules. This particular assay uses the Hek 293 cell line which is derived from human embryonic kidney cells.
NCGC Assay Protocol Summary:
The Caspase-Glo 3/7 assay (Promega) is a homogeneous method to measure caspase-3 and caspase-7 activities in cultured cells. The quantitation of caspase 3/7 activity is based on the cleavage of a peptide-aminoluciferin substrate. After caspase cleaves the substrate the free aminoluciferin is liberated and serves as the substrate of luciferase, which generates the light. The luminescent signal is proportional to amount of caspase 3/7 activity present.
Using the Caspase-Glo 3/7 assay, the amount of caspase 3/7 activity was measured in the Hek 293 cell line with complete culture medium following compound treatment for 16 hours. The assay was performed in opaque white 1536-well plates. In the screen, tamoxifen and doxorubicin were used as positive controls. Library compounds were measured for their ability to cause the activation of caspase 3/7 in the cell line, as reflected by an increase in luminescence signal, in a concentration-dependent manner. Data were normalized to the controls for basal activity (DMSO only) and 100% stimulation (100 uM tamoxifen). AC50 values were determined from concentration-response data modeled with the standard Hill equation.
qHTS protocol for caspase 3/7 assay in Hek 293 cells
[Step] [Parameter] [Value] [Description]
2. Time; 5 hr; 37 °C incubation
4. Controls; 23 nL; Tamoxifen 0.23 uM to 100 uM & Doxorubicin 7.0 pM to 100 uM
5. Time; 16 hr; 37 °C incubation
6. Reagent; 5 uL; Caspase-Glo 3/7 reagent
7. Time; 20 min; Room Temperature
8. Detection; Luminescence; Viewlux plate reader
Keywords: caspase 3/7, apoptosis, Hek 293 cell line, luminescence, NTPHTS, NTPHTS_NCGC, NIEHS, EPA, DSSTox, MLSMR, MLSCN, NIH Roadmap, qHTS, NCGC
For the molecule `O=C1OC(c2ccc(O)cc2)(c2ccc(O)cc2)c2ccccc21`, the call was inactive.

`Nc1ccc(C(=O)O)cc1`: the molecule was classed as inactive.

With `Oc1c(I)cc(Cl)c2cccnc12`, the outcome was inactive.

`NC(=NCCCCCCN=C(N)/N=C(\N)Nc1ccc(Cl)cc1)/N=C(\N)Nc1ccc(Cl)cc1`: the molecule was called inactive.

Consider `CN(C)/N=N/c1nc[nH]c1C(N)=O`, for which the call was inactive.

Turning to `Oc1ccc(O)cc1`, the molecule was classed as inactive.

Turning to `C[C@]12CC[C@@H]3c4ccc(O)cc4CC[C@H]3[C@@H]1CC[C@@H]2O`, the molecule was called inactive.

In the case of `CC(O)C(=O)O` (centres undefined), the call was inactive.

On to `Cc1c2oc3c(C)ccc(C(=O)N[C@@H]4C(=O)N[C@H](C(C)C)C(=O)N5CCC[C@H]5C(=O)N(C)CC(=O)N(C)[C@@H](C(C)C)C(=O)O[C@@H]4C)c3nc-2c(C(=O)N[C@@H]2C(=O)N[C@H](C(C)C)C(=O)N3CCC[C@H]3C(=O)N(C)CC(=O)N(C)[C@@H](C(C)C)C(=O)O[C@@H]2C)c(N)c1=O` (I: T[dV]P[Sar][NMeV] / II: T[dV]P[Sar][NMeV]; ester I:1-I:C, II:1-II:C; linker I:N-II:N via Actinocin(9to1)), for which the molecule was called inactive.

`CCCCCCc1ccc(O)cc1O`: the outcome was inactive.

`COc1cccc2c1C(=O)c1c(O)c3c(c(O)c1C2=O)C[C@@](O)(C(=O)CO)C[C@@H]3O[C@H]1C[C@H](N)[C@H](O)[C@H](C)O1`: the molecule was classed as inactive.

In the case of `C=CCc1ccc(O)c(OC)c1`, the call was inactive.

On to `C=C(CC)C(=O)c1ccc(OCC(=O)O)c(Cl)c1Cl`, for which the outcome was inactive.

Turning to `CC(=O)Oc1ccc(C(c2ccc(OC(C)=O)cc2)c2ccccn2)cc1`, the molecule was classed as inactive.

Turning to `CC/C(=C(/CC)c1ccc(O)cc1)c1ccc(O)cc1`, the result was inactive.

Take `COC1=CC(=O)C[C@@H](C)[C@]12Oc1c(Cl)c(OC)cc(OC)c1C2=O`: the molecule was classed as inactive.

Take `Oc1ccc(Cl)cc1Sc1cc(Cl)ccc1O`: the call was inactive.

Consider `O=C(O)CCCCC(=O)O`, for which the result was inactive.

As for `O=c1ccc2ccccc2o1`, the result was inactive.
